# Assay results: PubChem BioAssay AID652217 (Sanford-Burnham Center for Chemical Genomics, 2013)
# About 240 (13%) of roughly 1,800 compounds were called active. Shown is part of a subset that was picked to be rich in actives. Values without a mark were called inactive. Cut-off read from the data, not from the text of the source: active = inhibition above about 40%; inactive = the rest.
# Biological target: NEDD8-conjugating enzyme Ubc12 (Homo sapiens) + NEDD8-activating enzyme E1 regulatory subunit (Homo sapiens) (UniProt P61081+Q13564)
# Sequence (P61081 whole entry, looked up): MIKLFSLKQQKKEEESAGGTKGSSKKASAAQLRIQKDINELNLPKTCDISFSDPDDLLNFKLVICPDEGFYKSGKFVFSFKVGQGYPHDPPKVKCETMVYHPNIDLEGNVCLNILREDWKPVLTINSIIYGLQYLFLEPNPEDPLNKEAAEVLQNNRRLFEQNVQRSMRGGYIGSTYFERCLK
# Sequence (Q13564 whole entry, looked up): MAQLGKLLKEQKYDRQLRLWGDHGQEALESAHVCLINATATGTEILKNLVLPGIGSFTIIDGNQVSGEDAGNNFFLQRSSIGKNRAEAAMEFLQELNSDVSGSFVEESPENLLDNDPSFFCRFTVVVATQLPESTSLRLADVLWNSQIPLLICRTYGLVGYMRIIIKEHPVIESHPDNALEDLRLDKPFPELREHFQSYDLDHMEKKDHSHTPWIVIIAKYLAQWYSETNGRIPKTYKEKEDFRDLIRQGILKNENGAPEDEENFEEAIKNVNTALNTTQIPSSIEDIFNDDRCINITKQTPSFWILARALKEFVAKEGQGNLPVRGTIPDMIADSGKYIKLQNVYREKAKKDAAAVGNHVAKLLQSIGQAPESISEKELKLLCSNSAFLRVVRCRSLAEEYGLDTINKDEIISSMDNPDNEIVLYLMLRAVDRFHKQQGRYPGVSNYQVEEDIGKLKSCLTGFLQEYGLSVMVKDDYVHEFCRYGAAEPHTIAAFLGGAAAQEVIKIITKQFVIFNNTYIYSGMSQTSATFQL
# Test: blockade of NEDD8 conjugation to cullin – biochemical, TR-FRET, single concentration, confirmation (AID 652217);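 note: neddylation substrate is the cullin 1 ring ligase complex with SKP2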
# Details: TR-FRET cullin neddylation biochemical assay; at 25 µM; hits give high values
row,SMILES,inhibition
1,CCN1c2nc3c(C)cccn3c(=O)c2CC2(C(=O)N(C)C(=O)N(C)C2=O)C1C (centres undefined),9.81%
2,CC(=CCOc1ccc2ccc(=O)oc2c1)C1=CC(=O)C(C)(C)O1,44.2% (active)
3,CCCCC(=O)N/N=C/c1c(O)n(CCC2=CCCCC2)c(=O)[nH]c1=O,2.57%
4,CCC(C)n1c(O)c(/C=N/Nc2nc3c(c(=O)n(C)c(=O)n3C)n2C)c(=O)[nH]c1=S (centres undefined),-31.5%
